Measured values reported in PubChem BioAssay (Tox21).
Records with an inconclusive call do not appear. Entries that show only a call come without a potency. The source made the active and inactive calls. Calls follow the shape of the full dose curve.

System: not listed separately
Assay: qHTS assay to identify small molecule agonists or antagonists of the thyroid stimulating hormone receptor (TSHR) signaling pathway - wild type cell line counter screen (AID 1259384)
Conditions: HEK293 wild type, cAMP HTRF counter-screen; series mostly up to 92.4 µM
Outline: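 Wild-type Hek293 cells, 800/well, 18 h at 37C, then compound with Ro20-1724 for 30 min RT. cAMP by HTRF (cAMP-d2/anti-cAMP cryptate), 1 h RT, fluorescence read. 15 concentrations, triplicates.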

Structure (SMILES) | Potency
CC(C)(c1ccc(Oc2ccc(N)cc2)cc1)c1ccc(Oc2ccc(N)cc2)cc1 | inactive
CN1CCN(c2ccccc2/C=C2\SCCN(c3ccc(Cl)c(Cl)c3)C2=O)CC1 | inactive
O=C1C=CC(=O)N1c1cccc(N2C(=O)C=CC2=O)c1 | inactive
CC(Cc1ccc(O)c(O)c1)C(C)Cc1ccc(O)c(O)c1 (centres undefined) | inactive
O=C1CCC/C=C\CCCCCCCCCC1 | inactive
COc1cccc(-c2ccc(/C=C\CN3CCCCCC3)cc2Cl)c1 | inactive
c1ccc(-c2ccccc2-c2ccccc2)cc1 | inactive
COc1cc([C@@H]2c3cc4c(cc3[C@@H](O[C@@H]3O[C@@H]5CO[C@@H](C)O[C@H]5[C@H](O)[C@H]3O)[C@H]3COC(=O)[C@H]23)OCO4)cc(OC)c1O | inactive
CCCCCCCC/C=C\CCCCCCCC(=O)N(CCO)CCO | inactive
CC(C)=CCC[C@H](C)CC=O | inactive
CCN(CC)c1ccc(N=Nc2ccccc2)cc1 | inactive
O=[N+]([O-])c1ccc(O)c2ncccc12 | inactive
O=C(N[C@H](CO)[C@H](O)c1ccc([N+](=O)[O-])cc1)C(Cl)Cl | inactive
c1ccc2c(c1)-c1ccc3ccc4cccc5cc-2c1c3c45 | inactive
CCN(CC)c1ccc(C=O)cc1 | inactive
C=C1C(CCl)(CCl)C2(Cl)C(Cl)C(Cl)C1(Cl)C2(Cl)Cl (centres undefined) | inactive
CCCCCCCCCCCCCCCCCCNC(=O)OC1CCN(C(=O)OC[C@H](COC(=O)N(Cc2cccc[n+]2CC)C(=O)c2ccccc2OC)OC)CC1 | inactive
O=S(=O)(c1ccc(OCc2ccccc2)cc1)c1ccccc1O | inactive
Cc1ccc2nc(-c3ccc(N)cc3)sc2c1S(=O)(=O)O | inactive

Molecular target: Thyrotropin receptor (Homo sapiens) (UniProt P16473)
Assay: qHTS assay to identify small molecule antagonists of the thyroid stimulating hormone receptor (TSHR) signaling pathway (AID 1259385); also: nearly all actives have a fitted effect of over 20% in size; also: potency is read from the fitted curve at half-maximal effect
Conditions: TSHR-HEK293 cAMP HTRF, TSH-stimulated antagonist mode; series mostly up to 92.4 µM
Outline: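 TSHR-HEK293 cells (800/well) plated 18 h, then compounds with Ro20-1724 and TSH at 1.5 ng/mL final, 30 min at room temperature. cAMP quantified by HTRF (cAMP-d2/anti-cAMP-cryptate, 1 h); 15 concentrations in triplicate.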

Chain of Thyrotropin receptor (Homo sapiens) (P16473 whole entry, looked up): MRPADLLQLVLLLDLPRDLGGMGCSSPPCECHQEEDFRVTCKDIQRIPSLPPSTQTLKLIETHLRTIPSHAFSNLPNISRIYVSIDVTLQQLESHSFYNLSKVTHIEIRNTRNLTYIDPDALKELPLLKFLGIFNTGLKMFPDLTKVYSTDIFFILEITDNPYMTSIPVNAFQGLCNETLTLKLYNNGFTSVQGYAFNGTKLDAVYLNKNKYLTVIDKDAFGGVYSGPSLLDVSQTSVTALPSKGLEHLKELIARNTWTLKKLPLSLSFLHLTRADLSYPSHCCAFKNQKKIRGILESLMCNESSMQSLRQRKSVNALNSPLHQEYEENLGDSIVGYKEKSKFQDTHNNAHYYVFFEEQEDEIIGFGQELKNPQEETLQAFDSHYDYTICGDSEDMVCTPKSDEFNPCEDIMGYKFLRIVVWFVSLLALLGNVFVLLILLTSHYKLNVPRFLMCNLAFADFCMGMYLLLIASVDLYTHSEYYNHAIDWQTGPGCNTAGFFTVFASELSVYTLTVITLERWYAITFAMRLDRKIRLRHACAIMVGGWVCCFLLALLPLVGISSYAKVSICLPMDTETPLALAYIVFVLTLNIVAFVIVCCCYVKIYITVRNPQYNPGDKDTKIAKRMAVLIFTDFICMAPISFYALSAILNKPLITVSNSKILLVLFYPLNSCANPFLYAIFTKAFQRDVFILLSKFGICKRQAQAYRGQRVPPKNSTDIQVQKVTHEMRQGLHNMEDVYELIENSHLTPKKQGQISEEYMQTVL

Structure (SMILES) | Potency
C/C(=C\c1ccc(C(=O)O)cc1)c1ccc2c(c1)C(C)(C)CCC2(C)C | 29.8 µM (active)
CCN(CC)c1ccc(C=O)c(O)c1 | inactive
Cc1ccc(S(=O)(=O)C(I)I)cc1 | 68.6 µM (active)
O=C1CCC/C=C\CCCCCCCCCC1 | inactive
CCCCCc1ccc(O)cc1 | inactive
CC(C)(C)c1cc(CCC(=O)OCCSCCOC(=O)CCc2cc(C(C)(C)C)c(O)c(C(C)(C)C)c2)cc(C(C)(C)C)c1O | inactive
Cc1ccc(Cl)c(N)c1Cl | inactive
CCCCCCCC/C=C\CCCCCCCC(=O)N(CCO)CCO | inactive
CCCCC/C=C\C=C\C(=O)OCC | inactive
S=C1NC=NC2N=CNC12 (centres undefined) | inactive
CCCCCCCCCC[N+](C)(CCCCCCCCCC)CCC[Si](OC)(OC)OC | inactive
O=C(N[C@H](CO)[C@H](O)c1ccc([N+](=O)[O-])cc1)C(Cl)Cl | inactive
C=C1C(CCl)(CCl)C2(Cl)C(Cl)C(Cl)C1(Cl)C2(Cl)Cl (centres undefined) | inactive
CCCCCCCCCCCCCCCCCCNC(=O)OC1CCN(C(=O)OC[C@H](COC(=O)N(Cc2cccc[n+]2CC)C(=O)c2ccccc2OC)OC)CC1 | 29.8 µM (active)
Cc1ccc2nc(-c3ccc(N)cc3)sc2c1S(=O)(=O)O | inactive
